Source: PubChem (several laboratories)
The list is not random: actives were taken first. Their share in the collection is about 0.51%.
phage Ecoli inh: growth loss of phage-infected E. coli, primary screen, RecBCD inhibitor project, absorbance, with phage, HTS | AID 651602, 2012 | inhibition, % at 11.9 µM | actives 0.26% (n = 360,000); in the data active = inhibition above about 11%
Tat transport: E. coli Tat export inhibitors, primary screen, MC4100, TorA-mCherry reporter, fluorescence, single point; inhibition, % at 10 µM; actives 0.036% (n = 340,000); AID 488895, 2010;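 active = mean replicate inhibition at least 50% and at least half of replicates individually reaching 50%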;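 also: exported cargo escapes ClpAP degradation while cytoplasmic cargo is degraded and loses fluorescence; 0% = median of neutral control wells and 100% = median of NaSCN control wells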
E coli growth-1: E. coli V3065 growth inhibition, primary screen, counter-screen for AddAB inhibitor project, absorbance, OD600 | 18 h | inhibition, % at 11.9 µM | actives 0.27% (n = 330,000);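 active = inhibition above the campaign's mean inhibition across all tested compounds plus 3 SD, cut at about 9.9% in these data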;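 also: uninfected addAB+ strain grown without phage in ampicillin broth; 0% = DMSO wells and 100% = ciprofloxacin 0.95 µg/ml wells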
E coli growth-2: E. coli growth inhibition, primary screen, OD600. Escherichia coli growth, 23 h; hits give low values. OD600 absorbance (test concentration not listed). actives 0.21% (n = 330,000). AID 1053175, 2014;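 active = OD600 absorbance below the run mean of sample wells minus 3.6 SD, in any replicate, cut at about 0.56 in these data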
AddAB inh: growth inhibition of E. coli expressing H. pylori AddAB, primary screen, AddAB inhibitor project, absorbance. inhibition, % at 11.9 µM. AID 435030, 2010. actives 0.29% (n = 330,000); in the data active = inhibition above about 12%;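 also: 0% = vehicle wells of infected cells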
AddAB confirm: growth loss of phage-infected E. coli expressing H. pylori AddAB, confirmation, AddAB inhibitor project, absorbance, E. coli V3065, T4 phage, triplicate | shares compounds with AddAB inh | OD; T4 phage with gene 2 nonsense mutations | inhibition, % at 11.9 µM | actives 64% (n = 880) | AID 488942, 2010;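 active = mean inhibition above a set limit taken from the earlier primary screen, cut at about 13% in these data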;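 also: higher means less bacterial growth since AddAB block lets phage replicate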
RecBCD counter: growth loss of RecBCD+ E. coli with mutant T4 phage, counter-screen for AddAB inhibitor project, absorbance, V66 E. coli; shares compounds with AddAB inh; OD growth; inhibition, % at 11.9 µM; actives 73% (n = 880); AID 488955, 2010;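 active = mean inhibition above the mean of solvent-only control wells plus 3 SD, cut at about 4% in these data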;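 also: optical density read after an 18 h incubation at 37 °C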
bact viab count: bacterial viability inhibition counter-screen, confirmation, counter-screen for AddAB inhibitor project, absorbance; shares compounds with AddAB inh; absorbance (AddAB counterscreen); inhibition, % at 11.9 µM; actives 35% (n = 880); AID 488956, 2010; in the data active = inhibition above about 25%
Active calls of the source: *; u = inconclusive; x = no result shown.

SMILES	phage Ecoli inh	Tat transport	E coli growth-1	E coli growth-2	AddAB inh	AddAB confirm	RecBCD counter	bact viab count
CCN(C(=O)C1CCCN(c2nc(-c3ccc(OC)cc3)no2)C1)c1ccccc1F (stereo not given)	1	2	4	0.77	22*	-2	1	-3
COc1ccc(C=NNC(=S)Nc2ccccc2)cc1COc1ccc(F)cc1F	x	x	x	0.67	x	x	x	x
NC(N)=NN=Cc1ccccc1Cl	x	x	x	0.7	x	x	x	x
Cc1cc(/C=N/n2c(COc3ccccc3)nc3ccccc3c2=O)c(O)c([N+](=O)[O-])c1	10	2	13*	x	15*	10	14*	9
CC(=O)Nc1ccc2nc(SCC(=O)Nc3ccc(N4CCOCC4)c(Cl)c3)sc2c1	3	-6	-3	0.67	2	x	x	x
CC(=NNC(=O)CN1CCN(Cc2ccccc2Cl)CC1)c1ccco1	x	x	x	0.66	x	x	x	x
Cc1ccc(Cn2c(C)c3cnn(CC(=O)NC4CCCC4)c(=O)c3c2C)cc1	3	-9	86*	0.71	99*	3	1	-2
CCOC(=O)Nc1ccc(S(=O)(=O)Nc2onc(C)c2C)cc1	-1	x	-2	0.66	1	x	x	x
Cc1ccc(-c2oc3ccccc3c(=O)c2O)cc1	4	6	13*	0.72	13*	14*	14*	10
O=C1C2CCCN2C(c2ccccc2)N1c1cccc(Cl)c1 (stereo not given)	2	2	1	0.65	119*	-3	0	-3
CC(C)CNC(=O)CON=Cc1ccccc1Cl	x	x	x	0.72	x	x	x	x
CCCNC(=O)c1ccc2c(=O)c(O)c(-c3ccc(F)cc3)[nH]c2c1	x	-6	15*	0.67	18*	11	13*	14
Cc1cc(C(=O)O)ccc1NC=C1CCCC(C)C1=O (stereo not given)	x	x	x	0.69	x	x	x	x
O=C1C(Nc2ccccc2)=C/C(=N/S(=O)(=O)c2cccs2)c2ccccc21	x	13	3	x	17*	1	4.7*	-4
NCCC(=O)NCCc1cnc[nH]1	2	-7	1	0.68	-1	x	x	x
COc1cc2c(cc1OC)-c1nnc(C)n1C1(CCCC1)C2	3	5	11*	0.72	24*	2	1	1
c1ccc2cc(CCOC3CCCCO3)ncc2c1 (stereo not given)	x	x	x	0.62	x	x	x	x
CCc1ccc(S(=O)(=O)NN=Cc2ccc([N+](=O)[O-])o2)cc1	x	x	x	0.52	x	x	x	x
O=C(Cn1c(=O)oc2cc(S(=O)(=O)N3CCCCCC3)ccc21)NC1CCCCCCC1	2	-15	-1	0.79	-2	x	x	x
CCn1nnnc1SCC(=O)NCc1ccc2c(c1)OCO2	1	-1	13*	0.77	21*	-5	-2	-5
COC1=C(C)C(=O)C2=C(C1=O)C1C3CC4=C(C(=O)C(OC)=C(C)C4=O)C(CNC(=O)C(C)=O)N3C(C#N)C(C2)N1C (stereo not given)	15*	-9	x	x	x	x	x	x
COc1ccc(S(=O)(=O)N(C)CC2Oc3ccc(NS(C)(=O)=O)cc3C(=O)N(C(C)CO)CC2C)cc1 (stereo not given)	x	x	x	0.66	x	x	x	x
CC(C)c1ccc(NC(=O)CSc2nc3ncccc3[nH]2)cc1	8	18	3	0.68	3	x	x	x
CCc1nnc(NS(=O)(=O)c2ccc(N/C=C\C(=O)c3ccc(C)cc3)cc2)s1	10	0	13*	0.77	20*	0	2	1
NS(=O)(=O)c1ccc(NNC(=O)c2ccccc2)cc1	2	-7	1	0.63	1	x	x	x
SMILES	phage Ecoli inh	Tat transport	E coli growth-1	E coli growth-2	AddAB inh	AddAB confirm	RecBCD counter	bact viab count
O=C(COc1ccc(Cl)cc1Cl)NN=Cc1ccccn1	x	x	x	0.7	x	x	x	x
O=C(Nc1nnc(C(F)(F)F)s1)c1ccc(Br)s1	4	-3	9	0.62	14*	4	6.7*	1
CCCC(C(=O)NCCO)=C1c2ccccc2C(=O)N1c1ccccc1	x	x	x	0.69	x	x	x	x
C=C1c2c(Cl)ccc(O)c2C(O)=C2C(=O)[C@]3(O)C(O)=C(C(N)=O)C(=O)C(N(C)C)C3C(O)C12 (stereo not given in full)	x	x	x	0.075*	x	x	x	x
Cc1occc1C(=O)N/N=C/c1c(O)ccc2ccccc12	10	2	14*	x	17*	17*	16*	9
O=C(NC(=S)NNC(=O)c1ccccc1O)c1ccccc1	10	u	10*	0.58	13*	10	17*	15
Cc1ccc(C)c(/C=C/C(=O)c2ccccc(=O)c2O)c1	8	-1	12*	0.67	15*	2	6.5*	-1
O=C(N/N=C/c1ccc([N+](=O)[O-])o1)C(O)c1ccccc1 (stereo not given)	11	-20	15*	x	86*	96*	11*	29*
Cc1cccc(NC(c2ccc(O)cc2)c2ccc3ccc(C)nc3c2O)n1 (stereo not given)	6	-4	-1	0.69	3	x	x	x
Cn1c([N+](=O)[O-])cnc1COC(N)=O	11	11	17*	0.67	26*	79*	5.2*	57*
Cc1nc2ccccc2c(=O)n1/N=C/c1ccc([N+](=O)[O-])o1	x	x	8	x	9	x	x	x
Nc1nonc1-n1nnc(C(=O)NN=Cc2cccc(F)c2)c1-c1ccc2c(c1)OCO2	x	x	x	0.64	x	x	x	x
O=C(c1ccc([N+](=O)[O-])o1)N1CCOCC1	11	-13	11*	0.54	17*	64*	8.5*	16
C=CCSC1=NC(=Cc2ccsc2)C(=O)S1	x	x	x	0.71	x	x	x	x
CC(C)C(=O)N1CCN(c2ccc(NC(=O)c3ccc([N+](=O)[O-])o3)cc2)CC1	4	-2	6	0.69	13*	29*	3	8
Oc1ccc(N=Nc2ccccc2-c2nn[nH]n2)c(O)c1	7	-3	15*	0.6	14*	8	6.7*	1
Oc1cccnc1SCc1ccccc1	2	4	-1	0.7	2	x	x	x
